From PubChem
In the library only some 3.9% were active in any assay of this set; here they are far more common.
HSF1 inh: HSF1 inhibition; NIH3T3-HGL HSE-luciferase, MG132-induced, luminescence 8 h; hits give low values; activity change, negative = inhibition, % at 7.5 µM (by protocol); 300,000 compounds, 0.77% hits;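 active = more than half of replicate wells show activity change below -50%, luminescence cut by over half; inconclusive = some wells, but at most half, below -50%; inactive = no replicate well below -50%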;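 note: luciferase reports HSF-1 transcriptional activity via heat shock element; 0% = median of DMSO wells and -100% = zero luminescence signal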
Wnt act: Wnt/beta-catenin pathway activation | Wnt/beta-catenin reporter cell assay, activator, plate reader | activation, % at 9.35 µM | 300,000 compounds, 1.2% hits; in the data active = activation above about 30%, passing the limit was not always enough; inconclusive = no clear call, values can overlap the other calls;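 note: 0% = neutral control wells and 100% = positive control wells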
MITF act: activators of MITF-driven TRPM1 promoter activity in SK-MEL-5 cells | SK-MEL-5 TRPM1-promoter luciferase, 24 h; % of positive control, neutral wells = 0 | activation, % at 12.5 µM | 300,000 compounds, 0.75% hits;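 active = mean activation of at least 80% with every replicate also reaching 80%; inconclusive = mean reaches 80% but some replicate falls short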;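 note: 0% = neutral control wells and 100% = parthenolide positive control wells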
esBAF inh: inhibitors of esBAF chromatin remodeling in mouse ES cells. reporter increase, % at 12.5 µM. Bmi1-luciferase knock-in reporter, 24 h; 100% = twice the neutral-well signal. 350,000 compounds, 2% hits. AID 602393; in the data active = activation above about 40%; inconclusive = no clear call, values can overlap the other calls;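 note: 0% = median of the plate's neutral control wells and 100% = double that signal; a rise in the Bmi1 reporter signal indicates esBAF inhibition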
HSF1 activator: increases HSF-1 driven luciferase reporter signal. activation, % at 9 µM. NIH3T3-HGL HSF-1 luciferase reporter, MG132, 8 h; 100% = twice DMSO control signal. 300,000 compounds, 1.7% hits;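 active = mean replicate activation of at least 50% with a set share of replicates each reaching 50%; inconclusive = only one of those two conditions met; inactive = mean below 50% and too few replicates reaching it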;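 note: 0% = median of the neutral control wells and 100% = twice that signal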
An asterisk follows results filed as active; ? = inconclusive; / = not tested or not shown.

SMILES | HSF1 inh | Wnt act | MITF act | esBAF inh | HSF1 activator
CC(=O)Nc1ccc(OS(=O)(=O)c2ccccc2C)cc1 | -91* | 1 | 9 | / | -93
CCOC(=O)c1ccc(-c2ccc(/C=N/NC(=O)c3cncc(Br)c3)o2)cc1 | 10 | 29 | / | 44 | -1
COc1cccc(S(=O)(=O)N2C[C@@H](O)COC[C@H]3O[C@H](CC(=O)Nc4ccccc4)CC[C@@H]32)c1 | / | / | / | 0 | /
CCOc1ccc(Cl)cc1S(=O)(=O)NC1CCCC1 | 3 | -2 | -1 | 4 | 6
CCCOc1ncnc2c1[nH]c1ccccc12 | -4 | 15 | / | 25 | -12
COc1ccc(C)cc1NC(=O)CSc1nnc(COc2ccc(Cl)cc2)n1Cc1ccco1 | 50 | 1 | / | 5 | 107*
COc1ccc(OC)c(NC2c3ccccc3C(=O)N2Cc2ccc3c(c2)OCO3)c1 (configuration not stated) | 27 | -4 | / | -8 | 51*
C[C@H]1CCCCO[C@H](CN(C)CC2CCCCC2)[C@@H](C)CN([C@@H](C)CO)C(=O)c2cc(NC(=O)Cc3ccccc3)ccc2O1 | / | / | / | -6 | /
Cc1cccc(N2CCN(C(=O)CSCc3c(C)noc3C)CC2)c1C | 9 | / | 2 | 7 | 54*
OC1CCN(c2c3c(nc4cc(-c5ccc(F)cc5)nn24)CCC3)CC1 | -1 | 2 | 2 | 6 | 1
N#Cc1ccc(-c2ccccc2)nc1SCC(=O)c1cccc(Cl)c1 | 9 | / | 11 | / | 31
O=C(/C=C/c1cccc(O)c1)c1cccnc1 | -3 | -5 | 1 | / | 20
CC1CCN(C(=O)c2cc3ccccc3c(=O)o2)CC1 | -2 | 14 | -3 | / | -4
Cc1cc(=O)oc2cc(NC(=O)c3cccc(S(=O)(=O)N(C)C)c3)ccc12 | 13 | 28 | 139* | 40 | 40
O=C(CNC(=O)[C@@H]1Cc2ccccc2CN1)Nc1ccc2c(c1)OCCO2 | -52* | 7 | 10 | 15 | -52
Fc1ccccc1SCc1nnc(-c2ccccc2Br)o1 | 41 | 13 | 42 | -18 | 79*
Cc1noc(C)c1NC(=O)N(C)C[C@@H]1OCCCC[C@H](C)Oc2ccc(NS(=O)(=O)c3cccs3)cc2C(=O)N([C@@H](C)CO)C[C@H]1C | / | / | / | -2 | /
COc1ccc(NC(=O)N(C)C[C@H]2Oc3c(NC(=O)c4ccc(-c5nccs5)cc4)cccc3C(=O)N([C@@H](C)CO)C[C@@H]2C)cc1 | / | / | / | 0 | /
CC(=O)N(c1nnc(-c2cccc(C)c2)s1)C1CCCC1 | 10 | 9 | / | 52* | 23
CC(=O)N(C)C[C@@H]1Oc2ncc(C#C[C@H](C)O)cc2C(=O)N([C@@H](C)CO)C[C@@H]1C | / | / | / | 0 | /
COc1ccc(-c2nn(-c3ccccc3)cc2/C=N/N2C(=O)CSC2=S)cc1 | 38 | / | -104 | 25 | 76*
COc1ccc(NC(=O)N(C)C[C@@H]2OCCCC[C@H](C)Oc3ccc(NC(=O)c4ccncc4)cc3C(=O)N([C@H](C)CO)C[C@@H]2C)cc1 | / | / | / | 1 | /
Nn1c(SCc2ccccc2)nc2ccccc21 | 23 | 28 | ? | 54* | 38
Cc1cc([N+](=O)[O-])ccc1NC(=O)c1cccc(NC(=O)C(C)C)c1 | 21 | 18 | 67 | / | 58*
CC(C)(C)OC(=O)N1CCN(C(=O)Nc2ccc3c(c2)OCCO3)CC1 | -25 | 12 | 8 | 48* | -20
SMILES | HSF1 inh | Wnt act | MITF act | esBAF inh | HSF1 activator
O=C(COC(=O)c1ccccc1F)Nc1ccc2c(c1)OCCO2 | / | 41* | 10 | 1 | /
COc1cccc(C2c3c(oc4ccccc4c3=O)C(=O)N2Cc2ccco2)c1 (configuration not stated) | 22 | 0 | -7 | -7 | 59*
O=C1C(=Cc2ccco2)CCCC1=Cc1ccco1 | / | 3 | 53 | 57* | /
COc1cccc(CNC(=O)CCC2CCCN(C(=O)c3cc4ccccc4o3)C2)c1 (configuration not stated) | 33 | 25 | 84* | 62* | 48
C[C@H](CO)N1C[C@H](C)[C@@H](CN(C)CC2CCCCC2)OCCCC[C@H](C)Oc2ccc(NS(=O)(=O)c3cn(C)cn3)cc2C1=O | / | / | / | 1 | /
C[C@@H](NC(=O)C[C@@H]1C=C[C@H](NC(=O)C2CC2)[C@@H](CO)O1)c1ccccc1 | / | / | / | -3 | /
CNC(=O)C[C@H]1CC[C@@H]2[C@H](COc3ccc(NC(=O)NC(C)C)cc3C(=O)N2C)O1 | / | / | / | -2 | /
COc1cccc(NC(=O)N[C@H]2CC[C@@H](CC(=O)NCc3ccccn3)O[C@H]2CO)c1 | / | / | / | -6 | /
O=C(Cc1ccc(Cl)cc1)NNC(=O)C(=O)NC1CCCCC1 | / | 0 | -12 | -12 | /
CN(CC(=O)NCc1cccnc1)S(=O)(=O)c1ccc2c(c1)c(=O)n(C)c(=O)n2C | -86* | -1 | 0 | -1 | -89
Nc1ccc2nc(-c3cc(Cl)c(N)c(Cl)c3)[nH]c2c1 | 1 | 43* | 51 | 48* | 25
CCOc1ccc(C2C(C(=O)c3ccco3)=C(O)C(=O)N2Cc2cccnc2)cc1 (configuration not stated) | 6 | 35* | / | 5 | 11
S=C(NCCSCc1ccc(Cl)c(Cl)c1)Nc1ccccc1 | 59 | / | -3 | -2 | 101*
COc1ccc(OC)c(NC(=O)CSc2ccccc2)c1 | 9 | -5 | -4 | -7 | 30
CCN(C(=O)c1cc2c(=O)[nH]c3ccc(C)cc3c2s1)c1ccc(F)cc1 | -76* | -3 | 19 | -13 | -82
COc1cccc(CNc2nc3ccccc3n2C(C)C)c1O | 153 | 0 | 13 | 3 | 182*
O=C(c1ccco1)N(CCCN1CCOCC1)c1nc(-c2ccc(F)cc2)cs1 | 12 | / | 4 | -5 | 35
O=C(CNc1ccc(Br)cc1)c1ccc(Br)s1 | 26 | 12 | 77 | 58* | 33
COCCCN(C(C)=O)c1nc(-c2ccccc2)cs1 | 9 | 5 | 41 | 46* | 20
CCN(CCCNC(=O)CCCCn1c(=O)[nH]c2ccccc2c1=O)c1ccccc1 | 55 | 1 | / | -2 | 74*
O=C(Cc1ccc([N+](=O)[O-])cc1)OCc1c(F)cccc1Cl | 39 | -2 | 2 | 6 | 56*
COc1ccc(S(=O)(=O)N(C)C[C@@H]2Oc3c(NS(C)(=O)=O)cccc3C(=O)N([C@H](C)CO)C[C@H]2C)cc1 | / | / | / | 2 | /
O=C(Nc1ccc2c(c1)OCO2)c1cc(-c2ccccc2Cl)on1 | 14 | 20 | ? | 60* | 57*
OCC[C@@H]1C[C@@H](O)[C@H](O)[C@@]2(Cc3ccccc3CO2)O1 | -66* | -3 | -3 | 2 | -74
Nn1c(SCc2cccc3ccccc23)nnc1-c1ccco1 | 4 | 6 | 4 | -1 | 28
SMILES | HSF1 inh | Wnt act | MITF act | esBAF inh | HSF1 activator
O=C(OCc1nnc(-c2ccc(Cl)cc2)o1)c1ccc(O)cc1 | 3 | 1 | 15 | 30 | 9
Cc1ccc(-c2nc3c(c(=O)[nH]c(=O)n3Cc3ccccc3)n2Cc2ccccc2)o1 | 20 | -2 | -13 | / | 62*
C[C@@H]1CCCCO[C@H](CN(C)CC2CCCCC2)[C@H](C)CN([C@@H](C)CO)C(=O)c2cc(NC(=O)Nc3ccc(F)cc3)ccc2O1 | / | / | / | 2 | /
COc1cccc(/C=C(\C#N)c2nc3ccc(C)cc3[nH]2)c1OCC(=O)O | 4 | 0 | 0 | 51* | 33
C[C@@H]1CN([C@H](C)CO)S(=O)(=O)c2ccc(-c3cccc(C#N)c3)cc2O[C@H]1CN(C)Cc1cccc(F)c1 | / | / | / | 3 | /
C[C@H](CO)N1C[C@H](C)[C@H](CN(C)C(=O)c2ccccc2F)Oc2cc(-c3ccc(F)cc3)ccc2S1(=O)=O | / | / | / | -5 | /
C[C@@H]1CN([C@@H](C)CO)C(=O)Cc2cc(NS(=O)(=O)c3ccc(Cl)cc3)ccc2O[C@H]1CN(C)Cc1ccc(-c2ccccc2)cc1 | / | / | / | 0 | /
